Results filed as inconclusive are left out. The source made the active and inactive calls. Unless noted, calls come from the whole dose curve; as a rule, active = well fitted curve in the direction sought with a large enough effect in the repeat runs; inconclusive = weak or mixed curves; inactive = no such curve, though single readings can be large; an effect the other way counts as inactive or inconclusive.
Legend:
[1] = qHTS assay for small molecules that induce genotoxicity in human embryonic kidney cells expressing luciferase-tagged ATAD5 (AID 651632); note: nearly all actives have a fitted effect of over 15% in size
In short: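 Genotoxicity read-out via ATAD5-luciferase: HEK293T cells, 16 hr compound incubation at 37C, Amplite detection.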

[2] = qHTS assay for small molecules that induce genotoxicity in human embryonic kidney cells expressing luciferase-tagged ATAD5 - cell viability (AID 651634; calls by dose curve; note: nearly all actives have a fitted effect of over 25% in size)
In short: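 Live-cell protease activity (CellTiter-Fluor, fluorescence) indicates viability. HEK293T cells with luciferase-tagged ATAD5; 15.5 hr compound treatment at 37C.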

[3] = qHTS assay for small molecule disruptors of the mitochondrial membrane potential - cell viability (AID 720634; calls by dose curve;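 note: human HepG2 liver cancer cells; series mostly up to about 83 µM; nearly all actives have a fitted effect of over 20% in size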)
In short: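 Human hepatoma HepG2 cells were treated for 1 hr with test chemicals, then given m-MPI dye and CellTiter-Glo. Cell viability reflects luminescence proportional to cellular ATP.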

[4] = qHTS assay to test for compound auto fluorescence at 590 nm (red) in HepG2 cells (AID 720674)
In short: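 Red autofluorescence (Ex/Em 540/590 nm, Rose Bengal sodium equivalents) was measured in HepG2 cells, 2,000 per well in MEM plus 10% FBS, plated overnight at 37 C. Readings were taken 1 hr after adding 23 nL compound or DMSO, at 37 C and 5% CO2.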

[5] = qHTS assay to test for compound auto fluorescence at 535 nm (green) in HepG2 cells (AID 720675)
[6] = qHTS assay to test for compound auto fluorescence at 460 nm (blue) in HEK293 cells (AID 720678)
In short: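 Triamterene serves as the blue fluorophore standard. Compound signal at 405/460 nm is read in HEK293 wells (2,000 cells, 10% dialyzed FBS) after overnight treatment at 37C.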

[7] = qHTS assay to test for compound auto fluorescence at 590 nm (red) in HEK293 cells (AID 720679)
In short: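 We plated HEK293 cells in 10% dialyzed FBS medium, let them adhere for 4-5 hr, then added 23 nL compound. Overnight at 37C and 5% CO2 preceded fluorescence measurement at 540/590nm.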

[8] = qHTS assay to test for compound auto fluorescence at 535 nm (green) in HEK293 cells (AID 720680)
[9] = qHTS assay to test for compound auto fluorescence at 460 nm (blue) in HEK293 cell free culture (AID 720681)
In short: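 Blue fluorescence (Ex 405/Em 460 nm, triamterene-equivalent) was read immediately after pin transfer of compound or DMSO into medium (DMEM, 10% FBS) without cells.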

[10] = qHTS assay to test for compound auto fluorescence at 535 nm (green) in HEK293 cell free culture (AID 720682)
In short: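 DMEM + 10% FBS, cell-free; cpd or DMSO pinned in; Ex485/Em535 read; output as fluorescein-equivalent signal.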

[11] = qHTS assay to test for compound auto fluorescence at 590 nm (red) in HepG2 cell free culture (AID 720684)
In short: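 Steps: dispense MEM/10% FBS medium, no cells; pin compound or DMSO vehicle; read red channel, Ex/Em 540/590 nm. Output given as Rose Bengal sodium equivalents.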

[12] = qHTS assay to test for compound auto fluorescence at 460 nm (blue) in HepG2 cell free culture (AID 720685)
In short: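 Compound (23 nL) or DMSO pinned into cell-free MEM with 10% FBS; blue fluorescence read at 405/460 nm excitation/emission, expressed as auto-fluorescence equivalency to triamterene.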

[13] = qHTS assay to test for compound auto fluorescence at 535 nm (green) in HepG2 cell free culture (AID 720686)
[14] = qHTS assay to test for compound auto fluorescence at 460 nm (blue) in HepG2 cells (AID 720687)
In short: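 Blue-channel autofluorescence (Ex/Em 405/460 nm, triamterene-equivalent) was measured after 1 hr compound exposure at 37 C, 5% CO2. Cells were HepG2, plated overnight at 37 C in MEM plus 10% FBS.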

[15] = qHTS assay for small molecule agonists of the p53 signaling pathway - cell viability (AID 651633; calls by dose curve;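 note: p53RE-bla HCT reporter cells with a stable beta-lactamase p53 reporter; series mostly up to about 83 µM; nearly all actives have a fitted effect of over 30% in size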)
In short: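 Viability counter-read: CellTiter-Glo luminescence (30 min, room temperature) in the same p53RE-bla plates. These plates had been exposed to compounds for 16 h at 37 C.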

[16] = qHTS assay for small molecule disruptors of the mitochondrial membrane potential (AID 720635); note: potency is the fitted concentration of half-maximal effect
In short: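 Mitochondrial membrane potential tracked with Mito-MPS dye, red aggregates (ex 540/em 590 nm) against green monomers (ex 490/em 535 nm). Compound treatment 1 hr at 37C, dye 30 min in HepG2.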

[17] = qHTS assay to test for compound auto fluorescence at 590 nm (red) in HEK293 cell free culture (AID 720683)
In short: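 Red-channel autofluorescence of compounds in culture medium (DMEM, 10% FBS), no cells, measured at 540/590 nm. Rose Bengal sodium is the reference fluorophore for equivalence.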

[18] = biological target: Glucocorticoid receptor (Homo sapiens) (UniProt P04150); test: qHTS assay to identify small molecule agonists of the glucocorticoid receptor (GR) signaling pathway (AID 720691; active = well fitted activation curve with a large enough effect in the signal ratio in the repeat runs, not every such curve was filed as active; the % refers to the signal ratio)
In short: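 Beta-lactamase reporter activity, read as fluorescence intensity, was measured in GR-bla HeLa cells exposed to compounds for 18 h at 37 C and then loaded with LiveBLAzer B/G FRET substrate for 2 h at room temperature.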

[19] = biological target: Glucocorticoid receptor (Homo sapiens) (UniProt P04150); test: qHTS assay to identify small molecule antagonists of the glucocorticoid receptor (GR) signaling pathway (AID 720692; active = well fitted inhibition curve with a large enough effect in the signal ratio in the repeat runs, not every such curve was filed as active; the % refers to the signal ratio)
In short: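 Fluorescence from cleaved LiveBLAzer B/G FRET substrate reports GRE-driven beta-lactamase in HeLa cells; compounds are tested against 5 nM dexamethasone (final) over 18 h at 37 C, substrate incubation 2 h at room temperature.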
% is set by controls: 0 for no effect and ±100 for the full control effect.

Glucocorticoid receptor (Homo sapiens), sequence (P04150 whole entry, looked up): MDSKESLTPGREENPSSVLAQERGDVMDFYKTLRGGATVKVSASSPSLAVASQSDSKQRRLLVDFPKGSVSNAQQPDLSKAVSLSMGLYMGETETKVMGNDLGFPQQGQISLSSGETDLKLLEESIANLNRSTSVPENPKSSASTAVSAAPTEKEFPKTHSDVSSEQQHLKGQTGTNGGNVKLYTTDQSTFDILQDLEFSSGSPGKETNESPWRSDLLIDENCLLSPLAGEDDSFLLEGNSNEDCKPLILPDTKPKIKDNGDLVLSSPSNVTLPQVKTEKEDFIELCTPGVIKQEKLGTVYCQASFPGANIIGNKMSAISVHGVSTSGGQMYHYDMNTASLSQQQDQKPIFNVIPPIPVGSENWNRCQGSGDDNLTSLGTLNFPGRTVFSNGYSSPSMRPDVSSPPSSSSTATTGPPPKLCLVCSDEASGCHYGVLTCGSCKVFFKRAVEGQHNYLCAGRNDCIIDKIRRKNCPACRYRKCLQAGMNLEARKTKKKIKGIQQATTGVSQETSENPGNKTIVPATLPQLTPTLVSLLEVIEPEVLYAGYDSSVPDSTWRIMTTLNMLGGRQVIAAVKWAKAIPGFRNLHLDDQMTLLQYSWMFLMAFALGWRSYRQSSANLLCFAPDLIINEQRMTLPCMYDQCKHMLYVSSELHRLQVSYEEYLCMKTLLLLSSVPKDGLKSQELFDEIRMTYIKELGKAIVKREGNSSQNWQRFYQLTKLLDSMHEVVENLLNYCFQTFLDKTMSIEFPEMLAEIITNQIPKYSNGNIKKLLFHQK

CC(C)(Cc1c[nH]c2ccccc12)NCC(O)COc1ccccc1C#N (stereo not given)
inactive: Potency [1] | Potency [2] | Potency [3] | outcome [4] | outcome [5] | Potency [6] | outcome [7] | outcome [8] | Potency [9] | outcome [10] | outcome [11] | outcome [12] | outcome [13] | outcome [14]

OCCOc1cccc(OCCO)c1
inactive: Potency [15] | Potency [2] | Potency [3] | Potency [16] | outcome [4] | outcome [5] | Potency [6] | outcome [7] | outcome [8] | Potency [9] | outcome [10] | outcome [17] | outcome [11] | outcome [12] | outcome [13] | outcome [14]

O=C(O)c1ccc2c(c1)nc(C(=O)NC1CCN(C3CC3)CC1)n2Cc1cc(-c2ccc(Cl)s2)on1
inactive: Potency [2] | Potency [3] | fluorescence, relative to Rose Bengal [4] 0.429% [at 18.6 µM] | fluorescence, % of fluorescein control [5] -0.0395% [at 18.6 µM] | fluorescence, % of triamterene [6] 0.0005% [at 18.6 µM] | fluorescence, % of fluorescent control [7] 0.147% [at 18.6 µM] | fluorescence, % of fluorescein [8] -0.0247% [at 18.6 µM] | fluorescence, % of fluorescent control [9] 0.0923% [at 18.6 µM] | activity change [10] -0.024% [at 18.6 µM] | fluorescence, % of Rose Bengal [11] -0.135% [at 18.6 µM] | fluorescence, % of fluorescein control [13] -0.0042% [at 18.6 µM] | fluorescence, % of fluorescent control [14] 0.0789% [at 18.6 µM]

c1ccc(CN(Cc2ccccc2)Cc2ccccc2)cc1
inactive: Potency [1] | Potency [2] | Potency [3] | outcome [4] | outcome [5] | Potency [6] | outcome [7] | outcome [8] | Potency [9] | outcome [10] | outcome [17] | outcome [12] | outcome [13] | outcome [14] | Potency [18]
active: Potency [16] 30.6 µM

CCC1=C(C)CN(C(=O)NCCc2ccc(S(=O)(=O)NC(=O)NC3CCC(C)CC3)cc2)C1=O (stereo not given)
inactive: Potency [1] | Potency [2] | Potency [3] | outcome [4] | outcome [5] | Potency [6] | outcome [7] | outcome [8] | Potency [9] | outcome [10] | outcome [11] | outcome [12] | outcome [13] | outcome [14] | Potency [18] | Potency [19]

CC(C(=O)O)c1ccc(/C=C2\CCCCC2=O)cc1 (stereo not given)
inactive: Potency [2] | Potency [3] | outcome [4] | outcome [5] | Potency [6] | outcome [8] | Potency [9] | outcome [10] | outcome [17] | outcome [11] | outcome [12] | outcome [13] | outcome [14] | Potency [18] | Potency [19]

CC(C)(C)c1ccc(CCC=O)cc1
inactive: Potency [2] | Potency [16] | outcome [4] | outcome [5] | Potency [6] | outcome [7] | outcome [8] | Potency [9] | outcome [10] | outcome [17] | outcome [11] | outcome [12] | outcome [13] | outcome [14] | Potency [18] | Potency [19]

Cc1nc2sccn2c(=O)c1CCN1CCC(=C(c2ccc(F)cc2)c2ccc(F)cc2)CC1
inactive: Potency [1] | Potency [2] | Potency [3] | outcome [4] | outcome [5] | Potency [6] | outcome [7] | outcome [8] | Potency [9] | outcome [10] | outcome [17] | outcome [11] | outcome [12] | outcome [13] | outcome [14]

Source: PubChem BioAssay (Tox21)
